Screens: PubChem, several laboratories
NADH coupling: inhibition of NAD/NADH coupling enzymes, library profiling; coupled PK/LDH NADH assays, four targets; IC50, µM (doses to about 10 µM), without a hit: at the top dose inhibition; AID 774; 0.02% of 65,000 active;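 active means single-dose screening hits from any of four coupled enzyme assays that gave an IC50 when retested across doses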;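 further: the DPM-DC format reads NADH fluorescence rather than 340 nm absorbance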
Hsp90 block: displaces geldanamycin probe from tumor Hsp90. P07900. NCI-N417 lysate Hsp90, Cy3B-geldanamycin FP displacement. inhibition, % at 30 µM. 0.35% of 64,000 active. AID 429;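 active means inhibition above 50%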;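 further: 0% = tracer plus lysate wells and 100% = tracer alone without lysate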
MKP-1 inh: blocks human MKP-1 phosphatase activity; 0.15% of 65,000 active; AID 374; P28562; inhibition, %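 (compounds tested at a single concentration somewhere between 10 and 100 µM)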; recombinant MKP-1, OMFP hydrolysis fluorescence;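 active means inhibition above about 50%, limit read from the data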;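 further: 0% = DMSO max control wells and 100% = wells with enzyme stopped by NaOH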
Cdc25B inh: inhibitors of human Cdc25B phosphatase; inhibition, %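 (compounds tested at 10 µM final in the well)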; 0.1% of 65,000 active; recombinant Cdc25B, OMFP fluorescence Ex485/Em525; in the data active means inhibition above about 50%
Target sequence (P30305 whole entry, looked up): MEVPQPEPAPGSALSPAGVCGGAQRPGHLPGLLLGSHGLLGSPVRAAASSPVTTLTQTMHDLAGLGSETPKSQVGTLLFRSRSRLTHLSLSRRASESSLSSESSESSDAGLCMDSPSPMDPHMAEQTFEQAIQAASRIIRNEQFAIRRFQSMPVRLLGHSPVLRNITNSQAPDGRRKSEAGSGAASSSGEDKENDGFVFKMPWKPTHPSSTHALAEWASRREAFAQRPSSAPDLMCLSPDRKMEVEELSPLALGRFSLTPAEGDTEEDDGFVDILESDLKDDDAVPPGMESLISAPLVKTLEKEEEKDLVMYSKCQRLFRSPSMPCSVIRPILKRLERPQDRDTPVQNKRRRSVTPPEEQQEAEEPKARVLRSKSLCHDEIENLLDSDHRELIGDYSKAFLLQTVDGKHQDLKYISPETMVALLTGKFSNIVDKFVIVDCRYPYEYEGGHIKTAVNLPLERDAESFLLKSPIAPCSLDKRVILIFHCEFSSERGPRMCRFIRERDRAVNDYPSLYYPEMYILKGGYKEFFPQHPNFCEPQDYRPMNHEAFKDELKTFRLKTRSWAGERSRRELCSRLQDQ
Abs 340nm: absorbance at 340 nm; compound absorbance at 340 nm, fold over control; fold change at 10 µM; 65,000 tested, under 10 active;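 active means at 10 µM dose, initial 340 nm absorbance at least 2 fold that of control wells; inactive means change under 2 fold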;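 further: initial absorbance extrapolated from kinetic A340 decline of NADH oxidation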
Autofluor 339: intrinsic fluorescence of library compounds, ex339/em460 – biochemical, MLSMR library, data from DPM-DC assay, artefact control, profiling panel; 5.5% of 65,000 active; fluorescence fold increase at 10 µM; compound autofluorescence, ex339/em460 nm, NADH buffer; active compounds read high; 1 = no-compound wells, NADH background;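 active means at 10 µM, mean starting fluorescence two-fold or more over control wells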;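 further: signal is the first read of a kinetic run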
Numbers without * were called inactive; x = no result given. Most compounds without a hit are left out; they make up all but 5.7% or so of the library.

SMILES | NADH coupling | Hsp90 block | MKP-1 inh | Cdc25B inh | Abs 340nm | Autofluor 339
C=CCn1c(C(C)NC(=O)CCC)nc2ccccc21 (configuration not stated) | 2.0% | x | x | x | 1.02 | 1.1
Cc1nn(-c2ccccc2)c2sc(C(=O)n3cccn3)cc12 | 9.0% | -7.3 | 9.0 | -1.8 | 1.07 | 2.24*
CCCCn1c(NC(C)CC)nc2c1c(=O)[nH]c(=O)n2C (configuration not stated) | 4.0% | -2.9 | 3.9 | 3.0 | 1.07 | 1.13
COC(=O)C(CC(=O)c1ccc(Br)cc1)n1ccnc1 (configuration not stated) | 6.0% | 4.8 | 4.0 | -10.7 | 1.06 | 1.05
CC(=O)NCCc1ccc(S(=O)(=O)NCc2ccc3c(c2)OCO3)cc1 | 3.0% | -1.4 | 3.4 | -7.8 | 1 | 1
CN(C(=O)c1cccs1)c1ccccc1C(=O)O | 8.0% | 0.6 | 3.1 | 2.5 | 1.04 | 2.18*
COC(=O)c1nc(-c2ccc(C)cc2)oc1N(C)C | 9.0% | -2.7 | -6.4 | -10.2 | 1.06 | 4.95*
CCOc1cc(S(=O)(=O)NCCc2cccc(C)c2)c(OCC)cc1-n1cnnn1 | 8.0% | -1.2 | 9.1 | -7.6 | 1 | 3.66*
Cc1ccc2cc3c(NC(=O)C(C)C)nn(C)c3nc2c1 | 8.0% | 0.1 | -6.3 | 3.1 | 1.07 | 1.86
O=C(NC1CCCCCC1)C1C2C=CC3(CN(Cc4cccnc4)C(=O)C13)O2 (configuration not stated) | 3.0% | -2.0 | 2.7 | -10.9 | 1.05 | 0.91
CCCc1cc(-c2[nH]ncc2-c2ccc(C(=O)OCC)o2)c(O)cc1O | 4.0% | 41.2 | 25.8 | -8.2 | 1.01 | 2.18*
CCOC(=O)N1CCN(C(=O)c2cnn3c(C(F)F)cc(-c4ccc(C)cc4)nc23)CC1 | 11.0% | -2.0 | 8.3 | -5.2 | 1.11 | 2.93*
O=C(O)c1ccc(COc2ccc(Cl)cc2)o1 | 4.0% | -0.6 | -7.6 | -12.6 | 0.98 | 1.02
CN1CCN(CCCNC(=O)c2cn(C3CCCCC3)c(=O)c3c2c2ccccc2n3C)CC1 | 12.0% | -6.8 | -15.0 | -10.2 | 1.07 | 2.08*
Cc1nn(C(=O)c2ccc3c(c2)OCO3)c(N)c1-c1ccccc1 | 1.0% | -1.2 | -15.5 | 6.8 | 1 | 1.02
Cc1ccccc1OCCNC(=O)CNC(=O)c1ccccc1O | 7.0% | 0.6 | 6.7 | -3.9 | 1.04 | 3.71*
N=c1cc(C2(O)CCCCC2)n2c(nc3ccccc32)s1 | 0.0% | -3.0 | 6.0 | -12.8 | 1.02 | 1.05
Cn1c(-c2c(N)n(C3CCCC3)c3nc4ccccc4nc23)nc2ccccc21 | 11.0% | -6.9 | -9.3 | -5.0 | 1.08 | 3.82*
CCOC(=O)CSc1nnc(CNC(=O)c2ccc(OC)cc2)n1C1CCCCC1 | 7.0% | -0.9 | 7.5 | -6.4 | 1.01 | 1.06
CCOC(=O)N1CCC(NC(=O)c2cnn3c(C(F)(F)F)cc(-c4cccc(OC)c4)nc23)CC1 | 8.0% | -0.4 | 27.0 | -2.1 | 1.07 | 3.81*
CN(C)CCNc1oc(COc2cccc(Cl)c2)nc1C#N | 15.0% | -0.8 | -21.8 | 0.6 | 1.01 | 1.03
CC(C)(C)c1ccc(OCC(=O)NCc2ccco2)cc1 | 5.0% | -3.6 | 1.5 | 1.9 | 1.01 | 1.02
COc1ccc(-c2c(NC(C)=O)n(C)c3ccccc3c2=O)cc1 | 10.0% | -0.2 | -33.6 | -10.8 | 1.11 | 3.81*
O=C(Nc1ccc2oc(-c3ccccc3)nc2c1)c1cccnc1 | 8.0% | -7.0 | -7.5 | -1.4 | 1.04 | 1.3
COc1ccc(-c2cc3nc4n(c(=O)c3s2)CCC4)cc1 | 4.0% | -1.4 | 1.9 | -5.6 | 1.04 | 3.02*
C=CC[N+](C)(C)CCCNC(=O)/C=N/O | 6.0% | -2.9 | -26.7 | 15.6 | 1.03 | 1.07
CCCC(C(=O)NC1CCCC1)N(Cc1cccs1)C(=O)c1snc(C(N)=O)c1N (configuration not stated) | 11.0% | -0.1 | -9.1 | 1.5 | 1.05 | 1.56
COc1ccc(-c2cc3nc(-c4ccccc4)cc(N4CCC5(CC4)OCCO5)n3n2)cc1 | 8.0% | -0.1 | 0.3 | 4.4 | 1.03 | 4.85*
COc1ccc(-c2coc3c(CN4CCCCC4)c(O)c(CN4CCCCC4)c(O)c3c2=O)cc1 | 3.0% | 0.1 | -3.1 | -4.3 | 1.03 | 1
